# TDP1 block = TDP1 (human) enzyme inhibition; Q9NUW8; recombinant TDP1, AlphaScreen DNA substrate cleavage; Potency, µM (series often up to 130 µM), inactives show top-dose activity change, negative = inhibition, hits mostly inhibitors; actives 0.28% (n = 350,000); AID 485290; also: % is scaled to controls: 0 for no effect and ±100 for the full control effect; nearly all actives have a fitted effect of over 40% in size
#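 Signal: AlphaScreen proximity between streptavidin donor and anti-FITC acceptor beads on intact substrate. Reaction: Tdp1 1 nM, substrate 15 nM final, 5 min RT after 15 min compound preincubation.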
# BAZ2B inh = blocks human BAZ2B; Q9UIF8; AlphaScreen BAZ2B-H3K14Ac peptide displacement; Potency, µM (doses to about 114 µM), without a hit: top-dose activity change, negative = inhibition, usual class: inhibitors; actives 4.4% (n = 360,000); also: % is scaled to controls: 0 for no effect and ±100 for the full control effect; nearly all actives have a fitted effect of over 60% in size
#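 AlphaScreen luminescence quantifies BAZ2B engagement of H3K14Ac peptide; the protein and biotinylated peptide are both at 50 nM final, buffer PBS pH 7.4 with 0.01% Tween-20, all steps at room temperature.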
# HP1b chromo inh = HP1-beta chromodomain-methylated histone interaction inhibition. AlphaScreen HP1-beta / biotin-H3K9me3 peptide binding. Potency, µM (series often up to 114 µM), inactives show at the highest dose activity change, negative = inhibition, hits mostly inhibitors. actives 0.56% (n = 390,000). AID 540317; also: nearly all actives have a fitted effect of over 70% in size
# Target sequence (P83916 whole entry, looked up): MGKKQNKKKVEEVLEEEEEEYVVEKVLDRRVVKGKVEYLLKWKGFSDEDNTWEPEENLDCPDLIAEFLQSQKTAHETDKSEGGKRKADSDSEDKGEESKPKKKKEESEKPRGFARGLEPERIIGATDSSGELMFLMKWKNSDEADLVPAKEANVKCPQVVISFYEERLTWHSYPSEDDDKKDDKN
#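 Compound inhibition of the preformed complex between 50 nM HP1-beta and 50 nM biotinylated H3K9me3 peptide was read by AlphaScreen. Buffer was PBS pH 7.4 with 0.01% Tween-20. Incubations ran 30 min at room temperature, with 10 ug/mL donor/acceptor beads.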
# Sfp inh = inhibitors of Bacillus subtilis Sfp phosphopantetheinyl transferase. Potency, µM, inactives show largest response in the series, negative = inhibition, usual class: inhibitors. AID 1490. Biochemical Sfp PPTase activity, qHTS. actives 3.5% (n = 310,000). Q9F4F7;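 also: the enzyme is Sfp with the accession as filed and its product quenches rhodamine fluorescence; 0% = enzyme reaction without inhibitor and -100% = no enzyme wells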
#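 Buffer: 50 mM Hepes-Na pH 7.6, 10 mM MgCl2, 0.01% Nonidet P-40, 0.01% BSA. Enzyme 15 nM, pre-exposed to compound 15 min; substrates then added and fluorescence change tracked over 30 min.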
# JMJD2A Tudor = inhibitors of human JMJD2A Tudor domain | O75164 | AlphaScreen JMJD2A-Tudor / H3K4me3 peptide binding | Potency, µM (top dose mostly 114 µM), inactives show at the highest dose activity change, negative = inhibition, hits mostly inhibitors | actives 4.4% (n = 390,000); also: % is scaled to controls: 0 for no effect and ±100 for the full control effect; nearly all actives have a fitted effect of over 50% in size
# G9a inh = blocks human histone lysine methyltransferase G9a; Q96KQ7; G9a H3K9 monomethylation, AlphaScreen, 2 h; Potency, µM (titrated, usually from 102 µM), without a hit: top-dose activity, negative = inhibition, actives largely listed as inhibitors; actives 8.8% (n = 350,000); also: % is scaled to controls: 0 for no effect and ±100 for the full control effect; nearly all actives have a fitted effect of over 75% in size
# Target sequence (Q96KQ7 913-1193 limits assumed): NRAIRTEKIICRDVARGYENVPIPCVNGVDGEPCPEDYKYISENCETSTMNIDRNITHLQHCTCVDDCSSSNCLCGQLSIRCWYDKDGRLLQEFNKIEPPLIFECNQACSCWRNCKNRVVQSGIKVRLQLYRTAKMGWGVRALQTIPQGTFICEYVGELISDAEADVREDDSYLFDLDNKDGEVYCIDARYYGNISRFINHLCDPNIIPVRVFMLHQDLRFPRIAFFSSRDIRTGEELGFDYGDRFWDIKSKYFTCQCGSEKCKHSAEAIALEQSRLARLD
#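 Enzyme 20 nM + cpd, 15 min RT; add b-H3K9 pep 500 nM / SAM 20 uM; 2 h RT; anti-H3K9me1 Ab 0.5 ug/mL + SA donor / anti-rabbit acceptor beads 20 ug/mL each, 10 min; AlphaScreen read.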
# Starred values were filed as active, the others as inactive; u = inconclusive; x = no result shown; [ ] = dose if it differs, or a comment. This is a sample that favours compounds with a hit; in the whole collection about 12% have one here. Calls follow the shape of the dose curve; as a rule, active = well fitted curve in the direction sought with a large enough effect; inconclusive = small, poorly fitted or top-dose-only effect, or another doubt; inactive = no such curve, though single readings can be large; an effect the other way counts as inactive or inconclusive. Potency is read from the fitted curve at half-maximal effect.
SMILES,TDP1 block,BAZ2B inh,HP1b chromo inh,Sfp inh,JMJD2A Tudor,G9a inh
O=C(OCC(=O)N1CCCc2ccccc21)c1ccccc1[N+](=O)[O-],x,-10.8%,9.0%,x,-17.9%,u
O=C(CN1CCN(S(=O)(=O)c2ccc(F)cc2)CC1)Nc1ccnn1C1CCCC1,1.5%,4.7%,11.5%,x,-6.9%,-26.8%
COC(=O)N/N=C/c1cc([N+](=O)[O-])cc(Br)c1O,2.6%,-29.6%,26.4%,20.5%,-22.9%,4.2%[59 µM]
Oc1c(C(c2ccccc2Cl)N2CCCC2)ccc2cccnc12 (stereo not given),5.5%,20µM*,-35.4%,1.7%,20µM*,11.2µM*
O=C(NCS(=O)(=O)c1ccccc1)c1ccccc1,3.2%,6.7%,69.1%,7.6%,-2.0%,50.1µM*
CC(C)NC(=O)Nc1ccc2c(c1)C(=O)N([C@H](C)CO)C[C@H](C)[C@@H](CN(C)S(=O)(=O)c1ccc(F)cc1)O2,1.1%,x,23.7%,x,-13.3%,x
Cc1ccc(OCc2nnc(-c3ccccc3)o2)cc1,-6.1%,139.8%,61.2%,x,54.2%,60.0%[59 µM]
CC(C)NCCCCOc1cccc(Br)c1,0.0%,50.1µM*,25.6%,-11.8%,35.5µM*,28.2µM*
CC1CCCC(C)N1C(=O)COC(=O)/C=C/c1ccc(Br)o1 (stereo not given),11.2µM*,x,u,x,20µM*,x
S=c1[nH]nc(COc2ccccc2)n1/N=C/C=C/c1ccccc1,5.7%,u,-15.6%,-12.8%,u,1.58µM*
CCOC(=O)c1c(C)nn(-c2ccc(NC(=O)c3cccs3)cc2)c1C,1.3%,-3.3%,39.6%,-4.3%,-13.1%,-10.5%[12.7 µM]
CCOc1ccc(C(C)=O)cc1CN1C(=O)NC2(CCCCCCC2)C1=O,-2.6%,-2.1%,31.9%,-1.4%,-8.3%,18.0%
COC(=O)c1[nH]c2ccc(F)cc2c1NS(=O)(=O)c1ccc(OC)cc1,5.1%,-7.7%,35.9%,4.6%,-12.8%,18.6%
COc1cccc(NC(=O)CN(C)C(=O)CN2C(=O)NC(C)(c3ccc4ccccc4c3)C2=O)c1 (stereo not given),x,-5.9%,9.4%,x,u,-49.2%[0.501 µM]
CCNc1nc(C(=O)O)nc(N2CCOCC2)n1,0.0%,8.91µM*,3.7%,79.4µM*,0.794µM*,3.98µM*
S=c1[nH]ncn1NCc1ccc(Cl)cc1Cl,0.0%,-3.5%,27.5%,-23.6%,31.6µM*,2.82µM*
CCc1cc2c(COC(=O)CCNS(=O)(=O)c3cccc(C(F)(F)F)c3)cc(=O)oc2cc1O,-4.4%,4.6%,24.3%,x,-13.5%,13.4%[59 µM]
CC(C)=CCC/C(C)=C/CNC(=O)C[C@H]1C[C@H](C(=O)N2CCOCC2)[C@@]2(C)c3[nH]c4cc(-c5ccco5)ccc4c3CCN2C1=O,6.0%[56.1 µM],x,u,x,39.8µM*,x
Cc1cc(C)c2[nH]c(=S)cc(C)c2c1,7.9%,-7.5%,11.3%,16.6%,-3.1%[57.1 µM],3.55µM*
COC(=O)[C@]1(C)CCC[C@]2(C)c3ccc(C(C)C)cc3C(=O)CC12 (stereo not given in full),-6.1%[56.1 µM],x,x,-10.0%,x,x
CS(=O)(=O)Nc1ccc(C2=NN(C(=O)CCCC(=O)O)C(c3cccs3)C2)cc1 (stereo not given),x,2.0%,41.6%,5.9%,-8.9%,81.5%
CCCCC/C=C\C/C=C\C/C=C\C/C=C\CCCC(=O)O[C@H](COCCCCCCCCCCCCCCCC)COP(=O)([O-])OCC[N+](C)(C)C,7.3%,x,x,21.3%,x,30.9%[59 µM]
COc1c[nH]n(C2CCCCC2)c(=O)c1=O,3.9%,u,7.4%,-3.9%,20µM*,22.4µM*
O=C(O)COc1ccccc1/C=N/NC(=O)CNC(=O)c1ccc(F)cc1,6.5%,u,-7.6%,3.0%,-7.4%[11.4 µM],x
O=C(O)COc1ccccc1/C=N/NC(=O)c1ccc(F)cc1,2.7%,u,16.0%,-29.1%,-16.2%,44.7µM*
COc1cc2c(cc1OC)C(Cc1ccccc1[N+](=O)[O-])=NCC2,x,x,6.6%,x,-22.9%,x
